# The supplement of paper PMC11417369
# ± gives the standard deviation of the averaged measurements. The full ranking holds about 25,000 sequences; the median of “ln(normalized median fluorescence intensity)” is about 8.6, and the highest 2% start at about 10. The full list was thinned out, with the highest values kept by preference.
# System: PfAP2-EXP AP2 domain (GST-tagged)
# Test: gcPBM binding intensity (ln(normalized median fluorescence intensity)); higher = stronger DNA binding
# Summary of the method: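 The highest Masliner-normalised natural-log median intensity across replicate spots of either probe orientation is reported as binding intensity. GST-tagged P. falciparum DNA-binding domains expressed in E. coli were applied for 1 h to an Agilent 4 × 180k array of primer-extended double-stranded 36-bp intergenic genomic probes plus negative controls, and bound protein was detected with Alexa488 anti-GST antibody and scanned at 488 nm.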
row,Sequence,gcPBM binding intensity (ln)
1,AATCAATAAATAAAAACATGCATATATATATATATA [TGCATGCA_site438],10.3 ± 0.47
2,ACCTAATTTTTATATTGTACATAATATAATATATAT [XGTACX_site1715],8.66 ± 0.3
3,TTTTTTTATTAATGTAGTACAATATAATGTTATATT [XGTACX_site2295],8.54 ± 0.29
4,CATTATATGATTTATGTGCACATTCATTTATTTTAA,8.83 ± 0.099
5,TTTAATATGTATTTTTTTTTTTTTTTTTTTTTTTTT [XGTACX_negctrl_site440],9.06 ± 0.085
6,AATCAAAACATTAAAAAGAAAAAATATATATATATA [CACACA_negctrl_site366],10.2 ± 0.26
7,TTTTTTTTTTTTTTTTGTACATATTTTAATTTGTTT [XGTACX_site6297],8.05 ± 0.4
8,AGGGGAAATAAAATATAAATTATCATATATATATAT [XGTACX_negctrl_site366],9.94 ± 0.21
9,TTGTATCCTTAATGCATGCACCAAATAACAAAAGTA,10.2 ± 0.38
10,TGTTTTATTATTTATAGTACATAAAAAAATATTGTA [XGTACX_site8963],8.25 ± 0.24
11,ATCATGTTATATACATGTACATATATATATATATAT [XGTACX_site1329],10.2 ± 0.3
12,TATATATATGTATGATGTACATATATGCATATATAT [XGTACX_site3399],8.54 ± 0.23
13,ATAATAATTTAATACATACACACGTATATCTTTTTT [CACACA_site2041],8.45 ± 0.4
14,TTTCTTTCTTCACATATATATATATATATATTTATA [TGCATGCA_negctrl_site341],8.83 ± 0.3
15,ATATATCTACATATATGTACATATATGTATATGTAT [XGTACX_site5432],8.41 ± 0.2
16,TTTTCATTTTTCTTTACACACATATATATATATATA [CACACA_site2236],10.2 ± 0.31
17,TTTTTTTTTTTGTTCACACATATACTTTTATTTTGG [CACACA_site4250],8.72 ± 0.47
18,AAAAAAAAAAAAAAAAGTACATATATTATATATATA [XGTACX_site2983],8.9 ± 0.099
19,TAGATACATACACGCACACACATATATAAATAAATA [CACACA_site6157],8.69 ± 0.49
20,AACCATTGGGAAAGGGTGCACATATATATATATATA,10.8 ± 0.35
21,CATAGATACATACACGCACACACATATATATATATA [CACACA_site13],9.97 ± 0.36
22,AACAAGAAAAAAAAAAAAAAAAAAAAAAAATATTTT [XGTACX_negctrl_site428],8.13 ± 0.3

row,Sequence,gcPBM binding intensity (ln)
1,TATAATAATAATTATACATGCATGAATATTTATATG [TGCATGCA_site811],8.86 ± 0.16
2,ATGTTCTTTAAAACCACACACCCCCCAACCCCCCTC [CACACA_site2373],10.6 ± 0.13
3,TTGGTATAAAATTATAGTACATAAGGTAAATATAAA [XGTACX_site4698],8.56 ± 0.33
4,TTTTGATATATGAATATTAAGTTATATAATATTTTA [TGCATGCA_negctrl_site39],7.92 ± 0.28
5,ATAAAAATATTATAAGCACACATATATATATATATA [CACACA_site8781],10.2 ± 0.34
6,TTTTTCTTAAAAAATTGTACACATATATATATATAT [XGTACX_site542],10.3 ± 0.22
7,AATAAACATAAATAAAAATTATAAAATATATATATG [CACACA_negctrl_site1709],8.38 ± 0.32
8,TACAATTTTTTAAATGCACACAAAAGGAATAAATAA [CACACA_site8075],8.78 ± 0.16
9,TAATGAAATATACAGAGTACATTCTGTATATAGGAT [XGTACX_site7691],8.46 ± 0.3
10,GTATATATGTATATATGTACATATATATAATATATT [XGTACX_site56],8.5 ± 0.16
11,ATATTGTTATATGTTTGTACATATTTTTTATATTTT [XGTACX_site6834],8.93 ± 0.91
12,TATATTTGGTTTCATTCATTTTTATAGAAATCTCAA [CACACA_negctrl_site1412],8.48 ± 0.47
13,TATATTTATAGACACACACACAAAAAAAAAAAAAAA [CACACA_site6818],8.37 ± 0.31
14,TTTTTTTTTTTTTCAAGTACATATATATATATATAA [XGTACX_site2098],8.44 ± 0.45
15,TAATAAATAGGACACACACACATATATATATATTAT [CACACA_site4891],8.87 ± 0.52
16,ATATATATATATGTCTGTACATAAAAAATAATAAAT [XGTACX_site3122],10 ± 0.36
17,TTTTTTTTTTGATGCACACACCTGAACGAGTTAATA [CACACA_site4329],8.83 ± 0.37
18,TATGTATAAAAATAATGTACAAAATATATTATATGT [XGTACX_site2794],8.69 ± 0.33
19,TTCAAAAGATATATCGTGCACATATATATGATGAAA,9.35 ± 0.62
20,ATATATATATATATAAAGTGAAGTATGAGGGAAATA [XGTACX_negctrl_site497],10.1 ± 0.3
21,TAATATTAATCCTAGTGTACATTAATTTATATGTAT [XGTACX_site3583],8.51 ± 0.45
22,TTTTATATATTATATACACACATATATATATATATA [CACACA_site2999],10.2 ± 0.32
